Results published in PubChem BioAssay AID624330 (Southern Research Specialized Biocontainment Screening …, 2012).
The whole screen tested about 340,000 compounds, of which about 2,100 (0.62%) were called active.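 The calls were made as follows: active = first-screen hits whose inhibition reached a set limit at any dose in the follow-up dose series; inconclusive = inhibition above the set first-screen limit but never retested; inactive = the rest.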 These entries were drawn from the full list. Measured potencies and affinities stand elsewhere.

The molecules below were run against Rac GTPase-activating protein 1 (Homo sapiens) (UniProt Q9H0H5) (assay: blockers of MgcRacGAP-driven Rac1 GTP hydrolysis – biochemical, ADP Hunter fluorescence, primary and confirmatory, confirmation (AID 624330;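 also: fluorescence reports GDP produced by GAP-driven GTP hydrolysis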)). Details: MgcRacGAP-stimulated Rac1 GTP hydrolysis, at 30 µM, active compounds read high, GST-tagged Rac1 F28L mutant substrate.
Sequence of Rac GTPase-activating protein 1 (Homo sapiens) (Q9H0H5 whole entry, looked up): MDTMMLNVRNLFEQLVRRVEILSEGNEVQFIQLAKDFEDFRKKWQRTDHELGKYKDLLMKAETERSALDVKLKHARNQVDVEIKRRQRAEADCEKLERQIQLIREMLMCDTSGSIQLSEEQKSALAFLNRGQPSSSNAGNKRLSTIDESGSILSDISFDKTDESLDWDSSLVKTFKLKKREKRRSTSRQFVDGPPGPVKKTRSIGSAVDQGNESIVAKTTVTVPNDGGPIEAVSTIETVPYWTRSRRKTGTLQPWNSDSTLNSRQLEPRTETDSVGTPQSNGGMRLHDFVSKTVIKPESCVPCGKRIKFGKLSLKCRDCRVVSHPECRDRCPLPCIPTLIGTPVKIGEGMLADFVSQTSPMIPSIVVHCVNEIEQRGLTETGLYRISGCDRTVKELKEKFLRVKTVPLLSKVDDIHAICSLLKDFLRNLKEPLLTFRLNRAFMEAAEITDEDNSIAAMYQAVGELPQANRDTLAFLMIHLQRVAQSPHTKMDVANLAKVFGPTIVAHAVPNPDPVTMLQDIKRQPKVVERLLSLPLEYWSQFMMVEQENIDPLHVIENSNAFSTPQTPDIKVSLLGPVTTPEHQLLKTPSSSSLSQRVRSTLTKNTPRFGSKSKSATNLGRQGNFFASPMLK

inhibition, inactive:
O=C(CSc1nccc(=O)[nH]1)NN(c1ccccc1)c1ccccc1 11.2%
O=C(NCC(c1ccco1)N1CCN(c2ccccc2)CC1)C(=O)NC1CCCC1 (configuration not stated) 4.87%
CCCCCN(C(=O)CCC(=O)OCc1cccc(C)c1)c1c(N)n(CCCC)c(=O)[nH]c1=O 5.1%
O=C(CSc1nnc(COc2ccccc2)n1-c1ccccc1)c1cccs1 15.1%
CCOC(=O)c1nc(C)nc(Sc2n[nH]c(-c3ccccc3)n2)c1C 9.53%
C/C(=N/OCC(=O)Nc1ccccc1)c1cccs1 6.14%
CCCCc1ccc(NC(=O)CN(C)CC(=O)Nc2ccccc2Cl)cc1 11.5%
O=c1cc(-c2ccc(Cl)c(Cl)c2)[nH][nH]1 8.61%
CCCCC(=O)N1C/C=C\C(c2ccc(OC)cc2)N(Cc2ccc(F)cc2)C(=O)C1 (configuration not stated) 8.3%
O=[N+]([O-])c1ccc(NN=Cc2ccc(O)cc2O)nc1 24.6%
FC(F)(F)c1ccc(N/N=C/c2cccnc2)nc1 4.55%
COc1ccc(/C=N/Nc2ncc(C(F)(F)F)cc2Cl)cc1OC -7.93%
Cc1ncc(CO)c(/C=N/Nc2ccc(C(F)(F)F)cn2)c1O 61.5%
COc1cc(/C=N/Nc2ccc(C(F)(F)F)cn2)cc(OC)c1O 13%
O=C(O)c1ccc(/C=N/Nc2ccc(C(F)(F)F)cn2)cc1 13.8%
Cc1cccc(C(CC(=O)O)NC(=O)C(F)(F)F)c1 (configuration not stated) 2.11%
C=CCN(CC=C)CCCOc1ccc(C)cc1OC 14.4%
Cc1ccc(NS(=O)(=O)c2ccc3c(c2)NC(=O)C(C)C(=O)N3)cc1C (configuration not stated) -6.55%
CCC(Oc1ccccc1C)C(=O)N1CCCN(C)CC1 (configuration not stated) 3.47%
Cc1cccc(C)c1Nc1c(-c2ccc(N3CCOCC3)cc2)nc2cnccn12 13.6%
COc1ccc(OC)c(/C=N/c2c(-c3ccc(O)c(OC)c3)nc3ccccn23)c1 4.63%
COc1cc(-c2nc3cnccn3c2Nc2ccc3c(c2)OCCO3)ccc1O 15.7%
COc1cc(-c2nc3cnccn3c2NC(C)(C)CC(C)(C)C)ccc1O 17%
CCOc1cc(-c2nc3ccccn3c2NCC2CCCO2)ccc1O (configuration not stated) -4.32%
COc1cc(-c2nc3ccccn3c2/N=C/c2cccc(OC)c2O)ccc1O 10.6%
Cc1ccc2nc(-c3ccccc3O)c(Nc3ccc4c(c3)OCCO4)n2c1 11.2%
COc1cc(-c2nc3cccc(C)n3c2NCC2CCCO2)ccc1O (configuration not stated) -43.9%
O=C1CC2(CCCC2)C(=O)N1c1ccc(S(=O)(=O)NCC2CC2)cc1Cl 5.71%
COc1ccc(OCc2nnc(SC3CCOC3=O)n2-c2ccccc2)cc1 (configuration not stated) 11.2%
c1nnc(-c2ccc3c(c2)OCO3)o1 12.3%
CC(C)(C)C(=O)NCc1ccc(C(=O)CSc2nnc(C3CC3)n2C2CC2)s1 8.51%
C[C@]12C(=O)N(c3cccc(Cl)c3)C(=O)N1[C@@H]1c3ccccc3OC[C@@H]1[C@H]2c1ccccc1 6.88%
CCOC(=O)Cc1csc(SCC(=O)NC2CCS(=O)(=O)C2)n1 (configuration not stated) 0.45%
Cc1cc(-c2ccc(Cl)cc2)n2nc(N)nc2n1 8.73%
COc1ccc(C/C(N)=N/OC(C)=O)cc1OC 7.14%
COc1cc(-c2nc3cnccn3c2Nc2ccc(C(C)C)cc2)ccc1O 21.9%
COc1cc(-c2nc3cnccn3c2Nc2ccccc2)ccc1O 30.3%
CCOC(=O)C(C)Sc1nc(-c2ccccc2)nc2ccccc12 (configuration not stated) -2.03%
ON=C1CCCC2CCCCC12 (configuration not stated) -2.9%
CC(C)CNC(=O)CC(c1ccccc1)c1c(O)ccc2ccccc12 (configuration not stated) 10.5%
CC(C)CC(=O)NC(c1ccccc1)c1c(O)ccc2ccccc12 (configuration not stated) 7.84%
CN(Cc1ccccc1F)C(=O)CN1c2cccc3cccc(c23)S1(=O)=O 6.24%
COc1cccc(CNC(=O)CCS(=O)(=O)c2ccc3c(c2)NC(=O)CO3)c1 12.4%
CCCn1c(SCC(=O)NNC(=O)c2ccccc2)nnc1-c1cccnc1 12.3%
COc1ccc2cc(C(=O)Nc3ccc(F)cc3)sc(=O)c2c1OC 0.7%
O=C(NCCO)c1cc2ccccc2c(=O)s1 6.83%
O=C(Nc1ccccc1)c1cc2ccccc2c(=O)s1 -4.83%
COc1ccc2cc(C(=O)Nc3ccc(Cl)cc3)sc(=O)c2c1OC 7.43%
CCN1C(=O)[C@H]2[C@H]3CN=C(SCc4ccc(C(=O)OC)cc4)N3[C@@](Cc3ccccc3)(C(=O)OC)[C@H]2C1=O 11.1%
COC(=O)C(Cc1c[nH]c2ccccc12)NC(=O)c1cccc(S(=O)(=O)N2CCCCC2)c1 (configuration not stated) 2.63%
CCOC(=O)c1ccc(NC(=O)C(=O)NCC2(c3ccc(OC)cc3)CCOCC2)cc1 15.5%
CC(C(=O)Nc1ccc(Cl)cc1)N1C(=O)NC2(CCCC2)C1=O (configuration not stated) 3.21%
CCN(CC(=O)NCc1ccc(F)cc1)C(=O)CN1CCN(c2cc(Cl)ccc2C)CC1 4.22%
Cn1c(O)c(C=Nc2ccc(N3CCOCC3)cc2)c(=O)n(C)c1=S 10.4%
CCOc1ccc(N=Cc2ccccc2O)cc1 4.12%
O=[N+]([O-])c1cc(Br)c(O)c(C=Nc2ccc(N3CCOCC3)cc2)c1 54.6%
COc1ccc(N=Cc2ccccc2O)cc1 7.18%
CCN(CC)c1ccc(C=Nc2ccc(N(C)C)cc2)c(O)c1 19.7%
Cc1cc(O)c(C=Nc2ccc(N3CCOCC3)cc2)c(C)c1Cl 24.8%
Cc1ccc(N=Cc2ccc(O)cc2O)cc1F 2.37%
Oc1ccc(N=Nc2cccc(Cl)c2)cc1C=Nc1ccc(N2CCOCC2)cc1 7.02%
CS(=O)(=O)c1ccc(Cl)c(NC(=O)COC(=O)CNC(=O)c2ccccc2)c1 6.09%
O=C(Cc1cccc(F)c1)Nc1ccc2c(c1)CCC2 6.98%
C=C(c1ccccc1Cl)[n+]1ccccc1 -11.7%
N#CCCN(Cc1cccnc1)C(=S)NC(=O)c1ccco1 5.92%
O=C(OCC(=O)N1CCCC1)c1c(Cl)ccc(Cl)c1Cl -3.47%
Cc1nc(C(=O)N(C)C)nn1-c1cc(Cl)ccc1Cl 9.33%
Cc1ccc(-n2c(C(C)C)nc3oc4ccccc4c(=O)c3c2=O)cc1 0.93%
Oc1ccc(Br)cc1C=Nc1ccc(Cl)cc1 8.07%
Oc1ccc(Br)cc1/C=N/N1CCCCC1 6.18%
Cc1cc(C)cc(NC(=O)c2cccc(NC(=O)c3ccco3)c2)c1 -0.13%
O=C(Nc1cccc(NC(=O)c2ccco2)c1)c1cccc(Br)c1 7.43%
COc1ccccc1NC(=O)c1oc2ccccc2c1NC(=O)C1CC1 1.66%
CCOc1ccc(CN(C)CC(=O)c2c(N)n(Cc3ccccc3)c(=O)n(CC)c2=O)cc1OC 5.23%
CCn1c(=O)c(C(=O)CN(C)Cc2ccc(F)cc2)c(N)n(Cc2ccccc2)c1=O 5.49%
Cc1cccc(NC(=O)c2nc[nH]c2C(=O)N[C@@H](CC(C)C)C(=O)OCc2ccccc2)c1 5.96%
Cc1cc(C)cc(NC(=S)N2CCC(C(=O)c3ccc(F)cc3)CC2)c1 -15.2%
CC(C)CN(C(=O)c1cc2ccccc2o1)c1c(N)n(CC(C)C)c(=O)[nH]c1=O 7.89%
Cc1nn(-c2ccccc2)c(C)c1NC(=O)COC(=O)CCOc1ccccc1 2.57%
CC(=O)Nc1ccc(N/C=C2/CCCC2=O)cc1 14.8%
Cc1ccc(N/C=C2\CCCCC2=O)c(C)c1 5.15%
c1ccc(Nc2ccccc2)cc1 3.58%
CCC(CC)C(=O)Nc1ccc(Nc2ccccc2)cc1 28%
CCCCC(CC)C(=O)Nc1ccc(Nc2ccccc2)cc1 (configuration not stated) 22.3%
COCC(=O)Nc1ccc(Nc2ccccc2)cc1 15.4%
O=C(O)CCC(NS(=O)(=O)c1ccc(N2CCCC2=O)cc1)C(=O)O (configuration not stated) -1.24%
CCOc1ccc(S(=O)(=O)N2CCN(C(=O)c3cc(-c4ccccc4)nn3-c3ccccc3)CC2)cc1 6.52%
CNC(=O)C(=O)Nc1ccc2c(c1)N(S(=O)(=O)c1cccs1)CCC2 4.61%
CN(CCCC1CCCC1)C(=O)c1cc(COc2c(F)cccc2F)on1 7.43%
CCOc1cc(/C=C/c2cccc[n+]2C)ccc1OCC(=O)Nc1ccc(C)cc1 7.44%
C[n+]1ccccc1/C=C/c1ccc(F)c(F)c1 9.42%
Cc1ccc(CS(=O)Cc2ccc(C(=O)N3CCN(c4ccccn4)CC3)o2)cc1 (configuration not stated) 9.12%
COc1cc2[nH]ccc(=O)c2cc1OC 1.14%
COc1ccc2cc[nH]c2c1 6.12%
Nc1n[nH]c(N)c1N=Nc1ccc(F)cc1 12.4%
Nc1[nH][nH]c(=O)c1N=Nc1ccc2c(c1)OCO2 19.5%
Cc1ccccc1-n1c(SCC(=O)c2c(N)n(C3CC3)c(=O)[nH]c2=O)nnc1N1CCOCC1 4.29%
